± gives the standard deviation of the averaged measurements.
What was measured:
Test in all cases: cell viability (% of vehicle); higher = less cytotoxic
Settings in all cases: 10 µM; 72 h
HCI01 = test system: HCI01 (cells of a triple-negative basal-like breast cancer xenograft)
HCI03 = test system: HCI03 (cells of an ER-positive luminal breast cancer xenograft)
HCI09 = test system: HCI09 (cells of a triple-negative luminal androgen receptor type breast cancer xenograft)
HCI11 = test system: HCI11 (cells of an ER-positive luminal breast cancer xenograft)
HCI13 = test system: HCI13 (cells of an ER-positive luminal breast cancer xenograft)
HCI16 = test system: HCI16 (cells of a triple-negative basal-like breast cancer xenograft)
UCD52 = test system: UCD52 (cells of a triple-negative basal-like breast cancer xenograft)
WHIM2 = test system: WHIM2 (cells of a triple-negative basal-like breast cancer xenograft)
WHIM30 = test system: WHIM30 (cells of a triple-negative basal-like breast cancer xenograft)
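Note: PDX cells carrying CMV promoter-driven luciferase, viability read as total photon flux per second by IVIS imaging following D-luciferin, vehicle control 0.1% DMSO.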

SMILES | cell viability (HCI01) | cell viability (HCI03) | cell viability (HCI09) | cell viability (HCI11) | cell viability (HCI13) | cell viability (HCI16) | cell viability (UCD52) | cell viability (WHIM2) | cell viability (WHIM30)
O=C(O)COCCN1CCN(C(c2ccccc2)c2ccc(Cl)cc2)CC1 (stereo unspecified) [Cetirizine] | 108 ± 5.1 | 95.2 | 97.2 ± 2.1 | 93.5 | 108 ± 2.5 | 74.6 | 92.6 ± 3.8 | 94.8 ± 4.7 | 128 ± 9.9
NC(=O)Cc1cccc(C(=O)c2ccccc2)c1N [Nepafenac] | 117 ± 21 | 101 | 94.6 ± 3.9 | 95.4 | 84.1 ± 5.7 | 94.2 | 104 ± 1.5 | 159 ± 69 | 136 ± 14
Nc1[nH]c(=O)ncc1F [Flucytosine] | 106 ± 1.6 | 137 | 94.7 ± 12 | 93.1 | 135 ± 4.5 | 94.7 | 81.4 ± 1.5 | 93.72 ± 0.49 | 82.1 ± 1.3
COc1cc(C)c(C=CC(C)=CC=CC(C)=CC(=O)O)c(C)c1C [Acitretin] | 113 ± 9.7 | 72.4 | 90.9 ± 14 | 86.5 | 83 ± 13 | 76.7 | 130 ± 8.7 | 90.5 ± 16 | 145 ± 42
CN1CCC(=C2c3ccccc3C=Cc3ccccc32)CC1.Cl [Cyproheptadine hydrochloride] | 91 ± 16 | 115 | 83.3 ± 9 | 95.8 | 89.6 ± 1.1 | 90.1 | 79.8 ± 13 | 81.1 ± 14 | 116 ± 10
CCC(C)n1ncn(-c2ccc(N3CCN(c4ccc(OCC5COC(Cn6cncn6)(c6ccc(Cl)cc6Cl)O5)cc4)CC3)cc2)c1=O (stereo unspecified) [Itraconazole] | 93.5 ± 38 | 81.2 | 56.7 ± 1.2 | 78.5 | 84.3 ± 4.1 | 129 | 68.6 ± 12 | 131 ± 17 | 94.7 ± 1.1
O=c1oc2c(O)c(O)cc3c(=O)oc4c(O)c(O)cc1c4c23 [Ellagic acid] | 102 ± 15 | 144 | 100 ± 3 | 105 | 177 ± 43 | 125 | 103.5 ± 0.7 | 118 ± 11 | 115 ± 11
CCCCCCOC(=O)N=C(N)c1ccc(NCc2nc3cc(C(=O)N(CCC(=O)OCC)c4ccccn4)ccc3n2C)cc1 | 94.2 ± 9.6 | 124 | 105 ± 7.4 | 111 | 118 ± 7.9 | 107 | 91.9 ± 7.3 | 107 ± 32 | 116 ± 11
COC(=O)C1CC2=CC(=O)CCC2(C)C23OC2CC2(C)C(CC[C@]24CCC(=O)O4)C13 (stereo partly specified) [Epleremone] | 90.4 ± 5.2 | 105 | 100 ± 24 | 90.1 | 94.7 ± 9.2 | 116 | 100 ± 7.6 | 108 ± 4.6 | 114 ± 3.4
COC(=O)C(c1ccccc1Cl)N1CCc2sccc2C1.O=S(=O)(O)O (stereo unspecified) [Clopidogrel] | 102 ± 3 | 115 | 91 ± 13 | 119 | 103 ± 4.8 | 101 | 76.7 ± 16 | 80.012 ± 0.0022 | 136 ± 6.6
CC1(C)OC2COC3(COS(N)(=O)=O)OC(C)(C)OC3C2O1 (stereo unspecified) [Topiramate] | 103 ± 19 | 128 | 95.2 ± 20 | 138 | 133 ± 1.9 | 115 | 78.8 ± 6.2 | 105 ± 16 | 110 ± 5.4
Cl.O=S(=O)(c1cccc2cnccc12)N1CCCNCC1 [Fasudil (HA-1077) HCl] | 81.6 ± 18 | 93.4 | 69.3 ± 9.2 | 76.2 | 79.6 ± 5.5 | 122 | 60.4 ± 9.9 | 87.3 ± 2.9 | 92.1 ± 12
CCS(=O)(=O)CCn1c([N+](=O)[O-])cnc1C [Tinidazole] | 92 ± 28 | 111 | 79.8 ± 12 | 88.6 | 101 ± 4.4 | 101 | 83.4 ± 14 | 81.2 ± 1.9 | 163 ± 1.9
Clc1ccc(C(c2ccccc2Cl)C(Cl)Cl)cc1 (stereo unspecified) [Mitotane (Lsodren)] | 127 ± 3.6 | 112 | 148 ± 59 | 107 | 91.2 ± 3.4 | 121 | 97.871 ± 0.035 | 96.3 ± 24 | 142 ± 11
CN1CCC(=C2c3ccccc3CCc3sccc32)CC1.O=C(O)CC(O)C(=O)O [Pizotifen Malate] | 100 ± 41 | 105 | 74.7 ± 3.8 | 97.9 | 167 ± 21 | 111 | 82.7 ± 2.5 | 68.9 ± 11 | 173.9 ± 0.85
Cl.Clc1cccc(Cl)c1NC1=NCCN1 [Clonidine HCl] | 132 ± 6.9 | 127 | 99 ± 9 | 114 | 111 ± 6.8 | 135 | 94.9 ± 3.3 | 104 ± 15 | 124.6 ± 0.22
O=C(Oc1ccccc1C(=O)O)c1ccccc1O [Sasapyrine] | 113 ± 14 | 109 | 108 ± 17 | 104 | 74.4 ± 6.4 | 122 | 90.2 ± 1.2 | 123 ± 24 | 142 ± 7.2
Cc1cccn2c(=O)c(-c3nnn[n-]3)cnc12.[K+] [Pemirolast potassium] | 97.99 ± 0.96 | 98.7 | 84 ± 3.5 | 90.1 | 97.8 ± 29 | 108 | 92.2 ± 1.2 | 113 ± 7.9 | 93.4 ± 17
Nc1ccc(S(=O)(=O)Nc2ncccn2)cc1 [Sulfadiazine] | 131 ± 9.1 | 126 | 158 ± 83 | 103 | 153 ± 29 | 101 | 95.5 ± 16 | 101 ± 21 | 118 ± 18

From the supplement of paper PMC6992640
